Sampled rows, rich in hits. Any-hit rate of the full collection: about 2.7%.
pAkt inh – HTS Assay for Inhibitors of Akt Phophorylation: Primary Screen; Neuro2A IGF-stimulated pAkt S473 HTRF, 20 min; hits give low values; activity change, % for hits at 50 µM; actives 0.32% (n = 360,000); AID 651550, 2012; in the data active = activity change below about -80%; inconclusive = mostly about -51% to -80%
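Neuro2A cells (4,500/well, DMEM with 0.5% FBS) were treated with compound at a single 50 µM final concentration, stimulated with 6 nM IGF for 20 min at 37 °C, and lysed. Phospho-Akt Ser473 was read by HTRF as 665/615 ratio ×10^4.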
RXFP1 antagonist – qHTS Assay for Antagonists of the Relaxin Receptor RXFP1; Relaxin receptor 1 (Homo sapiens), Q9HBX9; HEK293-RXFP1, relaxin-stimulated cAMP HTRF, 30 min; hits give low values; activity change, negative = inhibition, % at 57.5 µM; actives 0.59% (n = 350,000);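 active = activity change of -60% or lower, but not beyond a set lower limit; inconclusive = change between -60% and -40%, or beyond the set limit; inactive = change above -40%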
gsp agonist – qHTS for Agonist of gsp, the Etiologic Mutation Responsible for Fibrous Dysplasia/McCune-Albright Syndrome: qHTS; gsp mutant cells, cAMP HTRF, 30 min; Potency, µM (titrated, usually from 76.9 µM), hits mostly activators; actives 0.13% (n = 340,000); AID 624287, 2012; active = well fitted activation curve with a large enough effect; inconclusive = small, poorly fitted or top-dose-only effect, or another doubt; inactive = no such curve, though single readings can be large or run the other way; cell line not stated here;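 note: phosphodiesterase inhibitor Ro 20-1724 added with compounds to block cAMP breakdown; nearly all actives have a fitted effect of over 60% in size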
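Cells stably selected in G418 were plated at 2000/well, grown 16-24 hr, then given compounds in DMSO with the PDE inhibitor […] (300 uM solution added) for 30 min at 37C; cAMP was read by HTRF.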
RXFP1 ag – qHTS Assay for Agonists of the Relaxin Receptor RXFP1; Relaxin receptor 1 (Homo sapiens), Q9HBX9; HEK293T-RXFP1 cAMP TR-FRET, 30 min; response scale: percent of porcine relaxin response, buffer zero; Potency, µM (top dose mostly 57.5 µM), actives largely listed as activators; actives 0.3% (n = 370,000); AID 2676, 2010; active = well fitted activation curve with a large enough effect; inconclusive = small, poorly fitted or top-dose-only effect; note: nearly all actives have a fitted effect of over 60% in size
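cAMP rise read by TR-FRET after 30 min, 37C compound exposure (up to 58 uM) in RXFP1-transfected HEK293 cells with Ro 20174 present. EC50 from Hill-equation fits, with 29 nM porcine relaxin as 100% and buffer as basal.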
gsp antagonist – qHTS for Antagonists of gsp, the Etiologic Mutation Responsible for Fibrous Dysplasia/McCune-Albright Syndrome: qHTS | AID 624288, 2012 | gsp-mutant cells, cAMP HTRF, 30 min | Potency, µM (top dose mostly 76.9 µM), actives largely listed as inhibitors | actives 0.4% (n = 340,000); calls by dose curve; cell line not stated here;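 note: intracellular cAMP measured with PDE inhibitor Ro 20-1724 present during compound exposure; nearly all actives have a fitted effect of over 65% in size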
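Cells in G418 medium, seeded 16-24 h, 37C; buffer exchange to DPBS + 1 mM CaCl2, 0.5 mM MgCl2, 0.05% BSA; cpds in DMSO + […] (300 uM stock), 30 min 37C; HTRF cAMP detection.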
ClpP mod – qHTS Assay for Activators of ClpP; actives 1.9% (n = 340,000); purified B. subtilis ClpP, FRET peptide cleavage, 20 min; ATP-dependent Clp protease proteolytic subunit (Bacillus subtilis (strain 168)), P80244; Potency, µM (series often up to 57.5 µM); active = well fitted falling curve with a large enough effect; inconclusive = small, poorly fitted or top-dose-only effect; inactive = no such curve, though single readings can be large or run the other way; note: the source files actives as falling curves though it sought activators and does not explain the sign; nearly all actives have a fitted effect of over 65% in size
Target sequence (P80244 whole entry, looked up): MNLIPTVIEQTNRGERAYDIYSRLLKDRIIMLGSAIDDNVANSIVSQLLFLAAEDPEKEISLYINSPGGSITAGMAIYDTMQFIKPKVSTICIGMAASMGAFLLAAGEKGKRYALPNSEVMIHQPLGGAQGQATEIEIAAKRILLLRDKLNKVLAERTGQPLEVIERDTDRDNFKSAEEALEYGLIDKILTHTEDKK
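Buffer: 100 mM Tris/HCl pH8, 100 mM KCl, 0.05% low protease BSA, 2.5% glycerol, 0.01% Tween-20. ClpP 10 microg/mL final; 20 min RT; delta FRET normalized to ADEP and DMSO controls.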
Large screens that a line does not name were inactive; ! = a repeat was not active.

O=C(NN=C1CCC(c2ccccc2)CC1)c1ccccc1-n1cccc1 (stereo not given)	ClpP mod 31.6µM
Cc1ccc2nc(Cl)c3cc(C(=O)N(CCN(C)C)Cc4ccco4)sc3c2c1	RXFP1 antagonist inconclusive, ClpP mod 25.1µM
COCc1cc(CN(C)C(=O)C2CCC(=O)N(Cc3cccc(OC)c3)C2)[nH]n1 (stereo not given)	RXFP1 antagonist -78.0
Cc1cccnc1NCC(O)COc1ccccc1 (stereo not given)	ClpP mod 28.2µM
CC(C)(C)OC(=O)N1CCC(c2c(C(=O)N3CCN(c4ccccc4)CC3)cnn2-c2ccccc2)CC1	none (no result: pAkt inh, gsp agonist, gsp antagonist)
COc1ccc(N2CCN(c3ccc(N4C(=O)CC(C)C4=O)cc3[N+](=O)[O-])CC2)cc1 (stereo not given)	none
N#Cc1c(-c2cccs2)cc(-c2ccccn2)nc1N	ClpP mod 13µM
CC(C)=CCOc1ccc(/C=C/C(=O)c2ccc(OCC=C(C)C)cc2OCC(=O)O)cc1	RXFP1 antagonist -102.3 (no result: pAkt inh, gsp agonist, RXFP1 ag, gsp antagonist, ClpP mod)
FC(F)(F)c1nnc2sc(-c3cccs3)nn12	ClpP mod 28µM
CC(C)(C)OC(=O)NCCCCCNC(=O)c1nc[nH]c1C(=O)NCc1ccc(CNC(=O)OC(C)(C)C)cc1	gsp antagonist 40µM (no result: RXFP1 antagonist, gsp agonist, RXFP1 ag)
Cc1ccc(-c2nnn(CC(=O)NCC3CC3)n2)o1	none
CC(C)CCNC(=O)C1CCN(c2nc3ccc(Cl)cc3[nH]2)CC1	none (no result: pAkt inh, gsp agonist, gsp antagonist)
Cc1ccc(C)c(N2CCN(S(=O)(=O)c3cc(-c4cc(C)no4)ccc3C)CC2)c1	none (no result: pAkt inh, gsp agonist, gsp antagonist)
OC(c1ccc2c(c1)OCO2)c1ncc(-c2cccc(C(F)(F)F)c2)[nH]1 (stereo not given)	none (no result: RXFP1 antagonist, gsp agonist, RXFP1 ag, gsp antagonist)
O=C(CSc1ccc(-c2cccnc2)nn1)Nc1ccccc1F	none
CCN1C(=O)C(CC(=O)Nc2c(C)cccc2C)Nc2cc(S(=O)(=O)N(C)C)ccc21 (stereo not given)	ClpP mod 28.2µM
COc1ccc(OCC(=O)Nc2ccccc2N2CCCCC2)cc1	none
CC1(C)OC(=O)C2(Cc3ccccc3N3CCC(c4ccccc4)CC32)C(=O)O1 (stereo not given)	none (no result: pAkt inh, RXFP1 antagonist, gsp agonist, RXFP1 ag, gsp antagonist)
O=C(C[C@H]1CC[C@@H]2[C@H](COC[C@H](O)CN2Cc2cccc(C(F)(F)F)c2)O1)NCCc1ccccc1	none (no result: RXFP1 antagonist, gsp agonist, RXFP1 ag, gsp antagonist)
O=[N+]([O-])c1ccc(NN=Cc2cc(Br)ccc2O)nc1	RXFP1 antagonist -73.6 (no result: RXFP1 ag, ClpP mod)
COC(=O)c1cc2n3ccccc3c(C)c(-c3ccccc3)c-2c1C(=O)OC	gsp agonist inconclusive, ClpP mod 31.6µM (no result: pAkt inh)
Cc1cc2oc(C(=O)NC3CCS(=O)(=O)C3)c(C)c2cc1C (stereo not given)	ClpP mod 28µM
Cc1ccccc1Oc1ncnc2oc(-c3ccccc3)cc12	ClpP mod 31.6µM
CCCCCCCC(=O)Oc1ccc(C(=O)Nc2cc(C)on2)cc1	none (no result: ClpP mod)
Cc1ccc(N2C(=O)N(CC(=O)Nc3ccccc3C(F)(F)F)C(=O)C2C)cc1 (stereo not given)	ClpP mod 16µM
O=C(CCN1C(=O)C2C3C=CC(C3)C2C1=O)N1CCN(c2ccccn2)CC1 (stereo not given)	ClpP mod 16µM
c1ccc(CSc2nc3ncncc3[nH]2)cc1	gsp agonist inconclusive
Clc1ccc(OCCCNCc2ccccc2)c(Br)c1	RXFP1 antagonist -77
Cc1cc(NC(=O)CSc2ncnc3c2cnn3-c2ccccc2)no1	none (no result: ClpP mod)
Cc1ccccc1OCCCn1c(CCNC(=O)C2CCCCC2)nc2ccccc21	none (no result: pAkt inh, gsp agonist, gsp antagonist)
Cc1cc(C)n2c(-c3ccccc3Cl)nnc2n1	ClpP mod 28µM (no result: RXFP1 antagonist)
CCCCN1CC[C@H]2C=CC[C@@H](C(=O)NC3CCCCC3)[C@H]2C1=O	none (no result: pAkt inh, RXFP1 antagonist, gsp agonist, RXFP1 ag, gsp antagonist)
O=C(Cc1ccc(Cl)cc1)Nc1ccccc1N1CCN(C(=O)c2ccccc2)CC1	gsp antagonist 28µM
CCc1cccc(-n2nnc(-c3nsc(NC(=O)c4cccs4)n3)c2C)c1	none (no result: pAkt inh, gsp agonist, gsp antagonist)
COc1cccc2cc(C(=O)N(Cc3cccs3)Cc3cccs3)c(=O)oc12	none (no result: pAkt inh, RXFP1 antagonist, gsp agonist, RXFP1 ag, gsp antagonist)
Cc1cc(/C=C/c2ccnc3ccccc23)ccc1N(C)C	none (no result: pAkt inh, RXFP1 antagonist, gsp agonist, RXFP1 ag, gsp antagonist)
COc1ccccc1N1C(=O)C2CC=CC(C)C2C1=O (stereo not given)	ClpP mod 3.2µM
O=C(Nc1cccc(C(F)(F)F)c1)c1ccc2snnc2c1	none (no result: pAkt inh, RXFP1 antagonist, gsp agonist, gsp antagonist)
O=C(CCCn1c(=S)[nH]c2cc3c(cc2c1=O)OCO3)N1CCN(c2ccccn2)CC1	RXFP1 antagonist inconclusive
N#Cc1nc(Cc2ccccc2)oc1N1CCC(C(N)=O)CC1	ClpP mod 12.6µM (no result: pAkt inh)
N#Cc1c(C(F)(F)F)cc(-c2ccc(F)cc2)[nH]c1=O	none (no result: ClpP mod)
Cn1c(=O)c2c(nc(N/N=C/c3ccc(OC(=O)c4ccco4)cc3)n2Cc2ccccc2)n(C)c1=O	ClpP mod 28µM (no result: RXFP1 antagonist)
CC(NC(=O)OCc1ccccc1)C(=O)Oc1cc2oc(=O)cc(-c3ccccc3)c2cc1Cl (stereo not given)	ClpP mod 25.1µM
CCN(CC)c1ccc(N=Cc2ccccc2[N+](=O)[O-])cc1	RXFP1 antagonist -67.6, gsp antagonist inconclusive
Cc1cccc(OCC(O)CNC(C)(C)C)c1C (stereo not given)	none (no result: pAkt inh, gsp agonist, RXFP1 ag, gsp antagonist, ClpP mod)
CCOC(=O)c1c(NC(NC(C)=O)C(Cl)(Cl)Cl)sc2c1CCCC2 (stereo not given)	RXFP1 antagonist -68
COCCC(=O)N1CCC(Oc2ccc(C(=O)NCCCC3CCCC3)cc2)CC1	ClpP mod 32µM
Cc1c(Cl)cccc1NS(=O)(=O)c1ccc(-c2cnc(C3CC3)o2)cc1	none (no result: pAkt inh, RXFP1 antagonist, gsp agonist, gsp antagonist)
COc1cc2c(cc1OC)C1=NC(=O)CN1C(SCc1ccccc1C)=N2	ClpP mod 17.8µM (no result: pAkt inh)
CCc1cc(C(=O)Nc2cnn(Cc3ccccc3C)c2)no1	none (no result: pAkt inh, gsp agonist, gsp antagonist)
c1cncc(-c2noc(-c3cccc4ccccc34)n2)c1	ClpP mod 35µM
CC(C)C(=O)N(c1ccc2oc(=O)sc2c1)S(=O)(=O)c1cccs1	none
